Measurements published in PubChem BioAssay AID1159580 (chemical genetic matrix, 2015).
Several values for one entry are separate records, joined by “and”; a condition that tells them apart may be missing. Equal values may be shown once. The whole screen tested about 5,500 compounds, of which about 2,000 (36%) were called active. Not shown: some 18% with an inconclusive outcome. Cut-off read from the data, not from the text of the source: active = normalized growth mostly below about 0.91 (no sharp cut-off); inconclusive = no clear call, values can overlap the other calls; inactive = mostly above about 0.92. The list shows a part of the results.

Experiment: chemical genetic growth profiling, strain panel (AID 1159580);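 note: tested at 20 µM; growth read once vehicle control cultures reached saturation at 30 °C; 1 = growth at the plate median or of vehicle wells; lower values mean less growth of the strain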
Conditions: S. cerevisiae deletion strains, growth OD

Measured: normalized growth

COc1cc2ccc(=O)oc2cc1O
inactive: locus YAL013W, strain DEP1, stronger effect = lower value 1.03 | locus YAL021C, strain ccr4, stronger effect = lower value 0.958 | locus YAL026C, strain drs2, stronger effect = lower value 0.968 | locus YAL030W, strain snc1, stronger effect = lower value 0.977 | locus YBL061C, strain skt5, stronger effect = lower value 0.965 | locus YBR009C, strain hhf1, stronger effect = lower value 1.01 | locus YBR021W, strain FUR4, stronger effect = lower value 0.985 | locus YBR023C, strain chs3, stronger effect = lower value 0.958 | locus YBR171W, strain sec66, stronger effect = lower value 0.984 | locus YBR229C, strain ROT2, stronger effect = lower value 0.946 | locus YBR231C, strain swc5, stronger effect = lower value 0.966 | locus YBR279W, strain paf1, stronger effect = lower value 0.96 | locus YCL011C, strain gbp2, stronger effect = lower value 0.946 | locus YCL016C, strain dcc1, stronger effect = lower value 0.94 | locus YCL029C, strain bik1, stronger effect = lower value 0.979 | locus YCL069W, strain vba3, stronger effect = lower value 0.98 | locus YCR088W, strain abp1, stronger effect = lower value 0.985 | locus YDL005C, strain med2, stronger effect = lower value 0.992 | locus YDL035C, strain GPR1, stronger effect = lower value 0.97 | locus YDL040C, strain nat1, stronger effect = lower value 0.973 | locus YDL074C, strain BRE1, stronger effect = lower value 1.04 | locus YDL101C, strain DUN1, stronger effect = lower value 0.999 | locus YDL185W, strain tfp1, stronger effect = lower value 0.974 | locus YDL192W, strain arf1, stronger effect = lower value 1 | locus YDR001C, strain nth1, stronger effect = lower value 0.976 | locus YDR069C, strain doa4, stronger effect = lower value 0.995 | locus YDR101C, strain arx1, stronger effect = lower value 0.987 | locus YDR137W, strain rgp1, stronger effect = lower value 1 | locus YDR150W, strain NUM1, stronger effect = lower value 1 | locus YDR159W, strain sac3, stronger effect = lower value 0.941 | locus YDR162C, strain NBP2, stronger effect = lower value 0.953 | locus YDR195W, strain ref2 0.994 | locus YDR297W, strain sur2, stronger effect = lower value 0.99 | locus YDR318W, strain mcm21, stronger effect = lower value 0.992 | locus YDR334W, strain swr1, stronger effect = lower value 0.959 | locus YDR335W, strain msn5, stronger effect = lower value 0.96 | locus YDR388W, stronger effect = lower value 1 | locus YDR392W, strain spt3, stronger effect = lower value 0.883 | locus YDR502C, strain sam2, stronger effect = lower value 0.999 | locus YEL003W, strain gim4, stronger effect = lower value 0.987 | locus YEL037C, strain rad23, stronger effect = lower value 0.974 | locus YEL061C, strain CIN8 (second series), stronger effect = lower value 0.977 | locus YEL061C, strain CIN8, stronger effect = lower value 0.987 | locus YER015W, strain faa2, stronger effect = lower value 0.967 | locus YER016W, strain bim1, stronger effect = lower value 0.949 | locus YER110C, stronger effect = lower value 1.01 | locus YER111C, strain swi4, stronger effect = lower value 0.967 | locus YER155C, strain BEM2 (second series), stronger effect = lower value 1.01 | locus YER155C, strain BEM2, stronger effect = lower value 1 | locus YER167W, strain BCK2, stronger effect = lower value 0.984 | locus YFR010W, strain ubp6, stronger effect = lower value 0.996 | locus YGL078C, strain dbp3, stronger effect = lower value 1 | locus YGL086W, strain mad1, stronger effect = lower value 0.998 | locus YGL167C, strain pmr1, stronger effect = lower value 0.978 | locus YGL173C, strain kem1, stronger effect = lower value 1.02 | locus YGL227W, strain vid30, stronger effect = lower value 0.975 | locus YGL240W, strain doc1, stronger effect = lower value 1 | locus YGL248W, strain PDE1, stronger effect = lower value 0.998 | locus YGL253W, strain hxk2, stronger effect = lower value 0.939 | locus YGR078C, strain PAC10, stronger effect = lower value 1.02 | locus YGR135W, strain pre9, stronger effect = lower value 1 | locus YGR252W, strain gcn5, stronger effect = lower value 1 | locus YHR013C, strain ard1, stronger effect = lower value 0.916 | locus YHR027C, strain rpn1, stronger effect = lower value 0.968 | locus YHR030C, strain SLT2, stronger effect = lower value 0.987 and 0.966 | locus YHR079C, strain IRE1 (second series), stronger effect = lower value 1.01 | locus YHR079C, strain IRE1, stronger effect = lower value 0.976 | locus YHR094C, strain hxt1, stronger effect = lower value 0.992 | locus YHR129C, strain ARP1, stronger effect = lower value 0.994 | locus YHR142W, strain chs7, stronger effect = lower value 0.914 | locus YHR200W, strain rpn10, stronger effect = lower value 0.991 | locus YIL066C, strain RNR3, stronger effect = lower value 0.935 | locus YIL073C, strain SPO22, stronger effect = lower value 1.01 | locus YIL125W, strain kgd1, stronger effect = lower value 1 | locus YIR030C, strain dcg1, stronger effect = lower value 0.996 | locus YJL092W, strain hpr5, stronger effect = lower value 0.968 | locus YJL095W, strain BCK1 (second series), stronger effect = lower value 0.987 | locus YJL095W, strain BCK1, stronger effect = lower value 1.02 and 1.01 | locus YJL115W, strain asf1, stronger effect = lower value 0.952 | locus YJL129C, strain trk1, stronger effect = lower value 0.929 | locus YJL134W, strain LCB3, stronger effect = lower value 0.982 | locus YJL154C, strain vps35, stronger effect = lower value 0.973 | locus YJL164C, strain tpk1, stronger effect = lower value 0.979 | locus YJL166W, strain qcr8, stronger effect = lower value 1 | locus YJL168C, strain set2, stronger effect = lower value 0.995 | locus YJL187C, strain SWE1 (second series), stronger effect = lower value 1.03 | locus YJR043C, strain POL32, stronger effect = lower value 0.954 | locus YJR066W, strain TOR1, stronger effect = lower value 0.929 | locus YKL009W, strain mrt4, stronger effect = lower value 1 | locus YKL068W, stronger effect = lower value 0.992 | locus YKL085W, strain MDH1 (second series), stronger effect = lower value 0.995 | locus YKL085W, strain MDH1, stronger effect = lower value 0.995 | locus YKL160W, strain elf1, stronger effect = lower value 0.931 | locus YKR001C, strain vps1, stronger effect = lower value 0.987 | locus YKR026C, strain gcn3, stronger effect = lower value 0.983 | locus YKR091W, strain srl3, stronger effect = lower value 0.963 | locus YLL001W, strain dnm1, stronger effect = lower value 1 | locus YLL026W, stronger effect = lower value 0.971 | locus YLL041C, strain sdh2, stronger effect = lower value 0.999 | locus YLR027C, strain aat2, stronger effect = lower value 0.989 | locus YLR039C, strain RIC1, stronger effect = lower value 0.971 | locus YLR058C, strain SHM2, stronger effect = lower value 0.988 | locus YLR102C, strain apc9, stronger effect = lower value 1 | locus YLR113W, strain HOG1, stronger effect = lower value 1.04 | locus YLR221C, strain rsa3, stronger effect = lower value 1.03 | locus YLR258W, strain gsy2, stronger effect = lower value 0.95 | locus YLR262C, strain YPT6 (second series), stronger effect = lower value 0.982 | locus YLR262C, strain YPT6, stronger effect = lower value 0.969 | locus YLR268W, strain sec22, stronger effect = lower value 1.01 | locus YLR320W, strain mms22, stronger effect = lower value 1.01 | locus YLR330W, strain CHS5, stronger effect = lower value 0.988 | locus YLR342W, strain FKS1 (second series), stronger effect = lower value 0.988 | locus YLR342W, strain FKS1, stronger effect = lower value 0.973 | locus YLR357W, strain rsc2, stronger effect = lower value 0.947 | locus YLR370C, strain arc18, stronger effect = lower value 0.964 | locus YLR371W, strain rom2, stronger effect = lower value 0.994 | locus YLR384C, strain iki3, stronger effect = lower value 0.941 | locus YLR418C, strain cdc73, stronger effect = lower value 1 | locus YML016C, strain PPZ1, stronger effect = lower value 0.986 | locus YML032C, strain rad52, stronger effect = lower value 0.986 | locus YML120C, strain ndi1, stronger effect = lower value 1 | locus YML124C, strain tub3, stronger effect = lower value 1.01 | locus YMR058W, strain fet3, stronger effect = lower value 0.971 | locus YMR078C, strain ctf18, stronger effect = lower value 1 | locus YMR125W, strain sto1, stronger effect = lower value 0.97 | locus YMR129W, stronger effect = lower value 0.976 | locus YMR205C, strain PFK2, stronger effect = lower value 1 | locus YMR223W, strain ubp8, stronger effect = lower value 0.997 | locus YMR231W, strain pep5, stronger effect = lower value 0.992 | locus YMR307W, strain GAS1, stronger effect = lower value 0.904 | locus YNL067W, strain RPL9B, stronger effect = lower value 1.06 | locus YNL071W, strain lat1, stronger effect = lower value 0.986 | locus YNL183C, strain NPR1, stronger effect = lower value 0.975 | locus YNL209W, strain ssb2, stronger effect = lower value 0.968 | locus YNL233W, strain BNI4, stronger effect = lower value 1.07 | locus YNL248C, strain rpa49, stronger effect = lower value 0.903 | locus YNL250W, strain rad50, stronger effect = lower value 1.01 | locus YNL271C, strain bni1, stronger effect = lower value 0.994 | locus YNL298W, strain CLA4, stronger effect = lower value 0.994 | locus YNL307C, strain MCK1, stronger effect = lower value 1 | locus YNL322C, strain KRE1 (second series), stronger effect = lower value 0.948 | locus YNR049C, strain mso1, stronger effect = lower value 0.955 | locus YNR052C, strain pop2, stronger effect = lower value 1.03 | locus YOL012C, strain htz1 0.802 | locus YOL147C, strain pex11, stronger effect = lower value 0.999 | locus YOR001W, strain rrp6, stronger effect = lower value 1.03 | locus YOR061W, strain CKA2, stronger effect = lower value 0.975 | locus YOR069W, strain VPS5, stronger effect = lower value 0.987 | locus YOR070C, strain gyp1, stronger effect = lower value 0.975 | locus YOR080W, strain dia2, stronger effect = lower value 0.967 | locus YOR083W, strain WHI5, stronger effect = lower value 0.896 | locus YOR106W, strain vam3, stronger effect = lower value 0.923 | locus YOR136W, strain idh2, stronger effect = lower value 0.998 | locus YOR144C, strain elg1, stronger effect = lower value 1 | locus YOR184W, strain ser1, stronger effect = lower value 0.995 | locus YOR231W, strain MKK1, stronger effect = lower value 0.976 | locus YOR265W, strain rbl2, stronger effect = lower value 0.97 | locus YOR270C, strain vph1, stronger effect = lower value 0.923 | locus YOR290C, strain snf2, stronger effect = lower value 0.929 | locus YOR316C, strain cot1, stronger effect = lower value 0.994 | locus YPL051W, strain arl3, stronger effect = lower value 0.963 | locus YPL078C, strain atp4, stronger effect = lower value 0.939 | locus YPL106C, strain sse1, stronger effect = lower value 0.899 | locus YPL240C, strain hsp82, stronger effect = lower value 0.987 | locus YPL241C, strain CIN2, stronger effect = lower value 0.997 | locus YPL256C, strain CLN2, stronger effect = lower value 1.01 | locus YPR119W, strain clb2, stronger effect = lower value 0.995 | locus YPR141C, strain kar3, stronger effect = lower value 0.989 | locus YPR163C, strain tif3, stronger effect = lower value 0.989 | locus YPR167C, strain met16, stronger effect = lower value 0.997 | strain wtn01, stronger effect = lower value 1.01
